# Measured values as given in PubChem BioAssay (NCATS).
# Inconclusive results are not listed. Values without a mark were called inactive. The source made the active and inactive calls. The call rests on the fitted dose curve; in most records, active means well fitted inhibition curve with a large enough effect; inconclusive means small, poorly fitted or top-dose-only effect; inactive means flat fitted curve, though single readings scatter.
# Assay: BET inhibitor-based combinations targeting novel dependencies in MECOM-rearranged (r) AML: AML-194 cell line (AID 2202237; further: nearly all actives have a fitted effect of over 40% in size;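 on viability (% of control): plate controls were vehicle wells for no effect and wells without cells for full effect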)
# Conditions: AML-194 (MECOM-r AML) viability, CellTiter-Glo, 48 h; series mostly up to 46 µM; viability (% of control): at the top concentration
# Excerpt: Ecotropic viral insertion site 1 (EVI1) is located on chromosome 3q26.2 as part of the MECOM (MDS and EVI1 complex) locus. Under normal hematopoiesis, EVI1 is a regulator of hematopoietic stem cell maintenance and self-renewal and EVI1 levels decrease as the cells differentiate. In approximately 5-10% of de novo acute myeloid leukemia (AML) EVI1 is aberrantly expressed, including Chromosomal inv(3)(q21;q26.2) or t(3;3)(q21;q26.2) alterations (MECOM-r) that account for about 50% of AML with EVI1 overexpression 31. AMLs with high levels of EVI1 have a poor prognosis and an overall survival time averaging between 10-14 months. EVI1 overexpression confers resistance in leukemia cells, highlighting the need to develop new targeted therapies for EVI1 overexpressing AMLs.
# Here, we performed an unbiased chemical drug screening by evaluating the single agent activity of a collection of 2,480 oncology-focused, approved and investigational drugs (NCATS Mechanism Interrogation Plates, MIPE v5.0) against a panel of seven AML cell lines. These included four MECOM-r cell-lines (AML-191, AML-194, UCSD-AML1 and HNT-34) and three non-MECOM-r AMLs (MV4-11, OCI-AML3 and SET-2). Exploiting the mechanistic redundancy built in the library, we identified target-level sensitivities in MECOM-r AML cells and relative activity as compared to other AML subtypes.
# A collection of 2480 mechanistically annotated dugs (MIPE v5.0) was used to screen four 3q26.2 rearranged AML cell lines and three non-3q26.2 rearranged AML cell lines. This library purposely exploits redundancy by including multiple inhibitors of key onco-targets, while simultaneously encompassing mechanistic diversity, targeting more than 800 distinct mechanisms of action. Briefly, cells were seeded in 5 uL of growth media using a Multidrop Combi dispenser into 1536 well white polystyrene tissue culture treated plates (Corning) at a density of 500cells/well. For each cell-line, for each of the 2480 drugs in MIPE v5.0 library, an 11-point dose curve was generated via a 1536 pin-tool. Plates were incubated for 48 hr at standard incubator conditions, covered by a stainless steel gasketed lid to prevent evaporation. Cell viability was determined by luminescence based, Cell Titer Glo assay (Promega). In detail, 3 uL of Cell Titer Glo were added to each well and plates were incubated at room temperature for 15 min with a stainless-steel lid in place. Luminescence readings were taken using a Viewlux (PerkinElmer) with a 2 s exposure time per plate. Compound dose-response curves were normalized to DMSO and empty well controls on each plate. Quantitative drug activity data from dose-response curves was determined utilizing area Under the Curve (AUC) and Z-transformed AUC (Z-AUC, a mean-centering transformation applied to each individual cell-line screened).
# Potency means the concentration at half of the fitted maximal effect.
Structure (SMILES),Potency,viability (% of control)
C[C@@H](NCCCc1cccc(C(F)(F)F)c1)c1cccc2ccccc12,26.3 µM (active),–
COC(=O)N1CCN(Cc2cccc(NC(=O)Nc3ccc(C)nc3)c2F)CC1,–,96.5%
Cc1[nH]c(=O)c(C#N)cc1-c1ccncc1,–,96.7%
Cc1cc(-c2ncc(CC(=O)Nc3ccc(-c4cnccn4)cn3)cc2C)ccn1,–,87.8%
Cn1c(=O)c(Oc2ccc(F)cc2F)cc2cnc(NC3CCOCC3)nc21,–,104%
Nc1ccccc1NC(=O)c1ccc(CNC(=O)OCc2cccnc2)cc1,4.68 µM (active),–
COc1cccc(Nc2c(C(N)=O)cnc3c(C)cc(S(=O)(=O)c4cccc(C(=O)N(C)C)c4)cc23)c1,–,103%
CCCCOc1c(C(=O)c2c(F)cc(C)cc2F)cnc2n[nH]cc12,3.72 µM (active),–
CN1CCN(c2ccc(-c3cccc(CN4CCOCC4)c3)cc2NC(=O)c2c[nH]c(=O)cc2C(F)(F)F)CC1,–,101%
c1cc(CN2CCCNCCNCCCNCC2)ccc1CN1CCCNCCNCCCNCC1,–,93.3%
FC(F)(F)c1ccc(CNc2ccc(Cc3c[nH]c4ncccc34)cn2)cc1,16.6 µM (active),–
Clc1ccc(Cn2c(CN3CCCC3)nc3ccccc32)cc1,20.9 µM (active),–
CNC(=O)c1c(F)cccc1Nc1nc(Nc2cc3c(cc2OC)CCN3C(=O)CN(C)C)nc2[nH]ccc12,7.42 µM (active),–
Cn1ncc(Cl)c1-c1cc(C(=O)N[C@H](CN)Cc2cccc(F)c2)sc1Cl,18.6 µM (active),–
O=C(O)C(O)Cc1ccc(O)c(O)c1 (stereo not given),–,103% [at 92.2 µM]
CS(=O)(=O)c1ccc(-c2nnc(/C=C/c3nnc(-c4ccc(C#N)cc4)o3)n2-c2ccccc2Cl)nc1,–,112%
CCOc1cc2ncc(C#N)c(Nc3ccc(F)c(Cl)c3)c2cc1NC(=O)/C=C/CN(C)C,5.25 µM (active),–
CN(C)C1CCN(C(=O)c2ccc(NC(=O)Nc3ccc(-c4nc(N5CCOCC5)nc(N5CCOCC5)n4)cc3)cc2)CC1,1.48 µM (active),–
CCCc1nc2c(C)cc(-c3nc4ccccc4n3C)cc2n1Cc1ccc(-c2ccccc2C(=O)O)cc1,–,114%
CN[C@@H]1[C@H](O[C@H]2[C@H](O[C@@H]3[C@@H](O)[C@H](O)[C@@H](N=C(N)N)[C@H](O)[C@H]3N=C(N)N)O[C@@H](C)[C@]2(O)C=O)O[C@@H](CO)[C@H](O)[C@H]1O,–,96.3%

Structure (SMILES),Potency,viability (% of control)
NC(=O)C1CCCc2c1[nH]c1ccc(Cl)cc21 (stereo not given),–,112%
CCn1cc(C(=O)O)c(=O)c2cc(F)c(N3CCN(C)CC3)cc21,–,90.7%
O=C(NC[C@H](O)CN1CCc2ccccc2C1)c1cc(NC2COC2)ncn1,–,99.5%
Cc1cc(O)c(-c2ccc([C@@H](C)CN(C)C)cc2)c2c1[nH]c(=O)c1sccc12,0.417 µM (active),–
O=C(Nc1ccc(S(=O)(=O)N2CCOCC2)cc1)c1cc(Cl)ccc1NS(=O)(=O)c1ccc(Cl)s1,–,108%
c1cc(-c2sc(-c3ccncc3)c(-c3ccncc3)c2-c2ccncc2)ccn1,–,93.3%
O=C(c1ccc(Nc2nccc(-c3cc4ccccc4s3)n2)cc1)N1CCC(N2CCCC2)CC1,7.42 µM (active),–
CCc1cccc2c3c([nH]c12)[C@@](CC)(CC(=O)O)OCC3,–,106%
O=C(Nc1cc(Cl)cc2c1[nH]c1cnccc12)c1cccnc1,–,90.3% [at 15.6 µM]
CNC(=O)c1cc(Oc2ccc(NC(=O)Nc3ccc(Cl)c(C(F)(F)F)c3)cc2)ccn1,16.6 µM (active),–
COC(=O)[C@@H]1[C@H]2C[C@H]3c4[nH]c5ccccc5c4CCN3C[C@@H]2CC[C@@H]1O,–,99.7%
Nc1ccc(-c2ccc3ncc4ccc(=O)n(-c5cccc(C(F)(F)F)c5)c4c3c2)cn1,0.0417 µM (active),–
Cc1ccc(C(=O)Nc2ccc(S(=O)(=O)O)c3cc(S(=O)(=O)O)cc(S(=O)(=O)O)c23)cc1NC(=O)c1cccc(NC(=O)Nc2cccc(C(=O)Nc3cc(C(=O)Nc4ccc(S(=O)(=O)O)c5cc(S(=O)(=O)O)cc(S(=O)(=O)O)c45)ccc3C)c2)c1,–,114% [at 15.6 µM]
CC1(C)CN(C(=O)c2ccc(-c3cccc4nc(NC(=O)C5CC5)nn34)cc2)C1,–,71.2%
NS(=O)(=O)c1cc(Cl)c(Cl)c(S(N)(=O)=O)c1,–,118%
Cc1nc(-c2cccnc2)sc1C(=O)Nc1ccccc1-c1cn2c(CN3CCOCC3)csc2n1,–,105%
C1COC(NC(C2CC2)C2CC2)=N1,–,116%
CC(=O)O[C@H]1C[C@@H]2CC[C@H]3[C@H]4C[C@H]([N+]5(C)CCCCC5)[C@@H](OC(C)=O)[C@@]4(C)CC[C@@H]3[C@@]2(C)C[C@H]1[N+]1(C)CCCCC1,–,98.9%
N#Cc1c(C2CCNCC2)cc(-c2c(O)cccc2OCC2CC2)nc1N,16.6 µM (active),–
Cc1cc(Nc2cc(N3CCN(C)CC3)nc(/C=C/c3ccccc3)n2)n[nH]1,1.18 µM (active),–
